Assay outcomes: PubChem, The Scripps Research Institute Molecular Screening Center
Hits are enriched below; roughly 2.9% of the tested compounds scored in any of these assays.
PLCb3 inh – PLC-beta3 (human) inhibition, primary screen; Q01970; Purified PLC-beta3, fluorogenic substrate, fluorescence; inhibition, % at 12.2 µM; 0.18% of 370,000 active; AID 720704; in the data active means inhibition above about 11%;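 further: 0% = median of compound wells on plate and 100% = full blocker control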
PLCg1 inh – inhibitors of human phospholipase C gamma1 | 0.84% of 370,000 active | AID 720700 | purified PLC-gamma1, fluorogenic substrate, fluorescence | inhibition, % at 12.2 µM; in the data active means inhibition above about 9.5%
ADAM10 inh – inhibits human ADAM10. O14672. recombinant ADAM10, EDANS/DABCYL FRET peptide cleavage, 3 h. inhibition, % at 7 µM. 0.62% of 370,000 active;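 active means inhibition above a per-campaign cutoff equal to the mean of compounds falling between control-based bounds plus 3 SD, cut at about 20% in these data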;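 further: 0% = DMSO wells while the 100% control is not disclosed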
proKLK7 act – activators of human kallikrein-7 zymogen; P49862; purified proKLK7, EDANS-DABCYL substrate fluorescence; 100% is mature enzyme control, 0% vehicle; activation, % at 7 µM; 0.9% of 370,000 active;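 active means activation above the mean of all tested compounds plus 3 SD, computed per campaign excluding outliers beyond control limits, cut at about 13% in these data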
Target sequence (P49862 whole entry, looked up): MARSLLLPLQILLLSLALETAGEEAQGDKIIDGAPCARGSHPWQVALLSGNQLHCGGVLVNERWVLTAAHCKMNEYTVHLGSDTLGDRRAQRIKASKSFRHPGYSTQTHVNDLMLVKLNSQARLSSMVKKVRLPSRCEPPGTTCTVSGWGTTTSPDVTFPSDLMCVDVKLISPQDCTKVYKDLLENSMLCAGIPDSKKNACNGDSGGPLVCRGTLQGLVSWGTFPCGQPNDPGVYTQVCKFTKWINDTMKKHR
ADAM17 inh – inhibitors of human ADAM17; 0.83% of 370,000 active; inhibition, % at 6.95 µM; recombinant ADAM17, EDANS/DABCYL FRET peptide cleavage; AID 720648; P78536;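 active means inhibition above the mean of compounds lying between control limits plus 3 SD, set per campaign, cut at about 8.5% in these data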;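 further: 0% = DMSO-only wells as the low control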
ADAM10 ctr – ADAM10 inhibition, counter-screen for ADAM17 exosite hits; inhibition, % at 6.95 µM; 47% of 2,900 active; recombinant ADAM10, EDANS/DABCYL FRET peptide cleavage, 3 h; shares compounds with ADAM17 inh;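 active means mean inhibition over the triplicate runs exceeds the activity threshold set in the earlier primary screen, cut at about 20% in these data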;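 further: 0% = DMSO wells and 100% = marimastat wells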
ADAM17 confirm – confirmation of inhibitors of human ADAM17; shares compounds with ADAM17 inh; recombinant ADAM17, EDANS/DABCYL QFRET peptide cleavage; inhibition, % at 6.95 µM; 65% of 2,900 active; AID 743257;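 active means mean inhibition across replicates above the hit cutoff set in the primary screen, cut at about 8.5% in these data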;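 further: 0% = DMSO wells and 100% = marimastat wells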
Starred values were filed as active, the others as inactive; i = inactive; . = no result given.

SMILES	PLCb3 inh	PLCg1 inh	ADAM10 inh	proKLK7 act	ADAM17 inh	ADAM10 ctr	ADAM17 confirm
O=C(CSc1nc2ccc(NC(=O)c3ccccc3C(=O)O)cc2s1)Nc1ccc(F)c([N+](=O)[O-])c1	-9	5	19	-1	9.3*	-2	2
CC(C)C[C@H]1CNC(=O)C(=O)N1C[C@H](Cc1ccc(O)cc1)NC(=O)Cc1ccccc1	1	-1	-12	0	-7	.	.
O=C(Nc1cccc(OC(F)(F)F)c1)C1Cc2c(-c3ccc(Cl)cc3)ccnc2O1 (stereo not drawn)	-3	2	8	0	10*	17	9
Cn1c(=O)c(Nc2ccc(O)cc2)c2c3c(cccc31)C(=O)c1ccccc1-2	-89	-67	17	0	9.2*	19	15*
CC1(c2ccccc2)NC(=O)N(CC(=O)Nc2ccc(S(N)(=O)=O)cc2)C1=O (stereo not drawn)	1	4	1	-1	-2	.	.
COc1ccccc1NC(=O)Nc1nc(CC(=O)N2CCN(c3ccc(F)cc3)CC2)cs1	-6	2	5	0	9.8*	24*	16*
CN(c1cccc(NC(=O)CN(c2cccc(Cl)c2)S(=O)(=O)c2ccc(Cl)cc2)c1)S(C)(=O)=O	0	3	18	0	11*	31*	16*
COc1cc(-c2nc(-c3ccc4c(c3)-c3ccccc3S4(=O)=O)c(-c3ccccc3)[nH]2)cc(OC)c1O	-41	-35	-10	-1	8.8*	16	14*
CC1(C)C(=O)C=CC(=O)C(C)(C)C(=O)C=CC(=O)C(C)(C)C2=CC=C(O2)C(C)(C)C(=O)C=CC1=O	-4	-8	-5	0	-3	.	.
Cc1[nH]n(-c2ccccc2)c(=O)c1/C=N/NC(=O)c1ccccc1F	-8	0	-2	-1	1	.	.
CN(C)S(=O)(=O)c1ccc(/C(O)=C2/C(=O)C(=O)N(Cc3cccnc3)C2c2ccco2)cc1 (stereo not drawn)	2	-2	0	0	12*	3	2
CCOC(=O)c1c(C)[nH]c(C)c1C(=O)COC(=O)/C=C/c1cccc(C(F)(F)F)c1	0	0	11	0	12*	27*	15*
CN(CC(=O)Nc1ccc(Cl)c(C(F)(F)F)c1)C(=O)c1ccc(OCC2CCCO2)cc1 (stereo not drawn)	-15	3	13	0	8.7*	25*	9.7*
COC(=O)[C@@H](C)NC(=O)C(Cc1ccc2c(c1)OCO2)NC(C)=O (stereo partly drawn)	-1	-3	-8	0	-2	.	.
COc1ccccc1/C=C(/C(=O)OCC(=O)Nc1ccccc1C)c1ccccc1	1	3	2	0	1	.	.
CN(CCc1ccccc1)C1CCCN(S(=O)(=O)c2cccc(F)c2)C1 (stereo not drawn)	-9	1	6	0	-2	.	.
S=C(Nc1ccccc1I)OC1CCC12CCC(c1ccccc1)CC2 (stereo not drawn)	4	7	7	.	4	.	.
CCOC(=O)[C@H]1[C@H]2COc3ccc(Br)cc3[C@@H]2N2C(=O)CN(Cc3ccc(C)cc3)C(=O)[C@@]12C	8	5	16	1	9.6*	28*	17*
O=[N+]([O-])c1ccc(Nc2ccc(F)cc2)nc1	-8	-4	3	0	10*	3	5
COc1ccccc1NC(=O)Cn1nnc(-c2ccccc2NS(=O)(=O)c2ccccc2)n1	3	1	15	1	9.3*	37*	22*
O=C(OC12CCCN(C1)/C(=C/c1ccc(Cl)cc1)C2)c1ccc(F)cc1 (stereo not drawn)	1	-1	3	0	3	.	.
Cn1cc(-c2ccccc2C(N)=O)c(=O)c2ccccc21	-25	-17	-49	2	-22	.	.
CC1CCCCC12NC(=O)N(CC(=O)Nc1ccc(Cl)c(S(=O)(=O)N3CCOCC3)c1)C2=O (stereo not drawn)	-8	0	2	0	-2	.	.
Cc1nnc(NC(=O)c2ccncc2)s1	-1	2	-1	0	-3	.	.
Cc1ccc(N(CC(=O)Nc2cc(Cl)ccc2Oc2ccccc2)S(C)(=O)=O)c(C)c1	0	3	16	1	13*	41*	22*
SMILES	PLCb3 inh	PLCg1 inh	ADAM10 inh	proKLK7 act	ADAM17 inh	ADAM10 ctr	ADAM17 confirm
C=CS(=O)(=O)N(Cc1ccc(F)cc1)C(=C)C(=O)OC	0	4	-8	0	-5	.	.
COc1cc(C(=O)Nc2ccccc2NC(=O)c2cc(OC)c(OC)c(OC)c2)cc(OC)c1OC	-1	3	4	0	4	.	.
Cc1ccc(CN2CC(=O)N3[C@H]4c5cc(Cl)ccc5OC[C@@H]4[C@H](c4ccccc4)[C@]3(C)C2=O)cc1	1	2	15	-1	9.4*	8	7
N#CC1(Cc2ccccc2Cl)c2ccccc2C=CN1C(=O)c1ccccc1 (stereo not drawn)	0	0	15	-5	11*	14	9.3*
Cc1cc(S(=O)(=O)Nc2ccc(C(=O)N3CCN(c4ccccc4O)CC3)cc2)ccc1F	0	4	17	0	10.0*	16	8.6*
COc1ccccc1N1CCN(C(=O)c2ccccc2Oc2ccccc2)CC1	2	3	13	0	15*	-2	0
COc1ccc(Oc2ccc(/C=C/C(=O)c3ccc(O)cc3)cc2[N+](=O)[O-])cc1	1	3	16	0	9.6*	38*	22*
CCc1nc2ccc(C(=O)N3CCCC(C(N)=O)C3)cn2c1N(CCC(C)C)CCN(C)C (stereo not drawn)	-1	4	-10	0	2	.	.
COC(=O)c1ccc(CN2C(=O)C(C)N(C(=O)c3c(F)cccc3F)c3ccccc32)cc1 (stereo not drawn)	2	8	3	0	11*	19	15*
CC(C)(C)c1csc(NNC(=O)c2ccc(Br)cc2)n1	-10	-1	20	0	8.7*	-5	4
O=C(Nc1nnc([C@@H]2C[C@H](O)[C@@H](CO)O2)s1)Nc1ccc(F)cc1F	3	5	5	0	10*	2	2
Cc1cccc(C)c1NC(=O)CN(C)CC(=O)c1c(N)n(Cc2ccccc2)c(=O)n(C)c1=O	-9	-7	-11	-1	-3	.	.
O=[N+]([O-])c1ccc(COc2ccc(-c3[nH]ncc3-c3ccc(Cl)cc3)c(O)c2)cc1	4	1	6	0	4	.	.
N#Cc1cccc(Cn2ccc3ccc(-c4ccc5ccn(Cc6cccc(C#N)c6)c5c4)cc32)c1	-50	-40	-19	-2	-4	.	.
